Whole data set: some 8,300 sequences, median “log2 fold change of degron read counts, EGFP-low vs EGFP+ sorted cells (limma voom), compound-induced degradation” near -1.1, cut for the highest 2% near 3.2. For the sample, the highest values were picked, then their nearest neighbours and some sequences at random.
T1: CRBN, Q96SW2
T1 chain: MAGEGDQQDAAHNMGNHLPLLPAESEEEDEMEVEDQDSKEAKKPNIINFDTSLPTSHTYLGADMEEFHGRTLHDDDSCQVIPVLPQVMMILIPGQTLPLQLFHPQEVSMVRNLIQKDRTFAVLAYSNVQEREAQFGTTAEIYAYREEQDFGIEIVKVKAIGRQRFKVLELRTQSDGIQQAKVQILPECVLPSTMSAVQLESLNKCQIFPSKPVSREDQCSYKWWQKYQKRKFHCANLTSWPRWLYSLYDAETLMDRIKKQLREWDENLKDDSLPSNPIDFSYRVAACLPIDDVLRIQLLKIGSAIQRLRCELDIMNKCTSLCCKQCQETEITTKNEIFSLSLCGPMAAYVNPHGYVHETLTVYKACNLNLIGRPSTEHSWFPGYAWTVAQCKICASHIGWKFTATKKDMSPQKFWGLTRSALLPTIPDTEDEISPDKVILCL


Target: T1, CRBN, Q96SW2
Assay: log2 fold change of degron read counts, EGFP-low vs EGFP+ sorted cells (limma voom), compound-induced degradation; higher = more compound-induced degradation of the degron-EGFP fusion; degrons are variants of IKZF1/3 zinc finger 2; compound dose not given here
Settings: Jurkat, 18 h
[1] = compound: compound 19 (5-tert-butyl-thalidomide)
[2] = compound: compound 22 (5-morpholino-thalidomide)
[3] = compound: compound 33 (diphenyl IMiD analogue)
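Also: pooled lentiviral library of zinc finger degron-EGFP fusions in mCherry-positive Jurkat cells, FACS-sorted after compound exposure, with degron abundance counted by next-generation sequencing.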

| Sequence | log2 fold change of degron read counts [1] | log2 fold change of degron read counts [2] | log2 fold change of degron read counts [3] | log2 fold change of degron read counts (compound: thalidomide) |
| --- | --- | --- | --- | --- |
| FTCPICGAIFTQKGNLLRHIKL [46F_47T_49P_50I_52G_53A_54I_55F_67L_, Q9UKT9] | -0.365 | 1.34 | 2.33 | 2.71 |
| FFCDICGALFTQKGNLLRHIKL [46F_47F_49D_50I_52G_53A_54L_55F_67L_, Q9UKT9] | 2.27 | 1.43 | 0.356 | -1.44 |
| FKCPVCGAEFTQKGNLLRHIKL [46F_47K_49P_50V_52G_53A_54E_55F_67L_, Q9UKT9] | -1.33 | -1.7 | -2.52 | -0.999 |
| FNCNICGAAFTQKGNLLRHIKL [46F_47N_49N_50I_52G_53A_54A_55F_67L_, Q9UKT9] | 1.61 | 0.951 | 0.00357 | -0.128 |
| LQCPICGFHCTQKGNLLRHIKL [46L_47Q_49P_50I_52G_53F_54H_55C_67L_, Q9UKT9] | 0.55 | 1.17 | 1.51 | 3.3 |
| LTCPICGFHCTQKGNLLRHIKL [46L_47T_49P_50I_52G_53F_54H_55C_67L_, Q9UKT9] | 1.1 | 2.57 | 2.47 | 2.78 |
| LHCPICGFHCTQKGNLLRHIKL [46L_47H_49P_50I_52G_53F_54H_55C_67L_, Q9UKT9] | 2.33 | 2.45 | 2.55 | 1.95 |
| LFCPICGFHCTQKGNLLRHIKL [46L_47F_49P_50I_52G_53F_54H_55C_67L_, Q9UKT9] | 2.94 | 3.37 | 2.6 | 1.88 |
| LMCPICGFHCTQKGNLLRHIKL [46L_47M_49P_50I_52G_53F_54H_55C_67L_, Q9UKT9] | 0.0156 | 1.21 | 2.51 | 2.06 |
| LVCPICGFHCTQKGNLLRHIKL [46L_47V_49P_50I_52G_53F_54H_55C_67L_, Q9UKT9] | 0.161 | 2 | 1.81 | 2.57 |
| LNCPICGFHCTQKGNLLRHIKL [46L_47N_49P_50I_52G_53F_54H_55C_67L_, Q9UKT9] | 1.34 | 0.56 | 0.934 | 1.12 |
| LDCPICGFHCTQKGNLLRHIKL [46L_47D_49P_50I_52G_53F_54H_55C_67L_, Q9UKT9] | 1.47 | 0.38 | 0.522 | 1.41 |
| LWCPICGFHCTQKGNLLRHIKL [46L_47W_49P_50I_52G_53F_54H_55C_67L_, Q9UKT9] | 2.74 | 3.54 | 2.74 | 1.65 |
| LECPICGFHCTQKGNLLRHIKL [46L_47E_49P_50I_52G_53F_54H_55C_67L_, Q9UKT9] | -0.151 | -0.655 | 1.91 | 2.84 |
| LYCPICGFHCTQKGNLLRHIKL [46L_47Y_49P_50I_52G_53F_54H_55C_67L_, Q9UKT9] | 3.13 | 3.49 | 2.61 | 1.83 |
| LSCPICGFHCTQKGNLLRHIKL [46L_47S_49P_50I_52G_53F_54H_55C_67L_, Q9UKT9] | 2.37 | 2.02 | 2.39 | 2.28 |
| LACNQCGFRCTQKGNLLRHIKL [46L_47A_49N_50Q_52G_53F_54R_55C_67L_, Q9UKT9] | -0.828 | -1.5 | -1.86 | -1.22 |
| FSCPICGRLFTQKGNLLRHIKL [46F_47S_49P_50I_52G_53R_54L_55F_67L_, Q9UKT9] | -0.866 | -1.05 | 1.44 | -0.361 |

— the supplement of paper PMC12645437, “Orthogonal IMiD-Degron Pairs Induce Selective Protein Degradation in Cells” (ACS Chemical Biology, 2025)
